We go through 38 molecules from PubChem BioAssay (NCI).

The panel holds about 83,000 compounds, 20% with a hit somewhere; the sample as a whole holds those more often.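 Cell lines were cultured in 96-well plates, exposed to a single compound concentration, and assessed for percent growth 48 hours later.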 Active and inactive are the calls of the source. Rule for the calls: active = growth percent below 10; inactive = the rest.

This assay relates to SN12C renal. Briefly: NCI-60 one-dose screen, 48 h (100 = growth as untreated, 0 = no growth, -100 = all killed). The settings on record: 10 µM unless noted.
`CCC1S/C(=N\N=C(/C)c2cccs2)N(c2ccccc2)C1=O` (stereo not drawn): the growth is 135% (inactive).
On to `COc1ccc2c(c1)/C(=C/c1c(-c3cc(OC)c(OC)c(OC)c3Br)nc3sccn13)C(=O)N2`, for which the growth is 120% (inactive).
In the case of `N#CC(C#N)=C(C#N)c1c[nH]c2ccccc12` it was 79% (inactive); in that of `CNC(=O)NN`, 110% (inactive).
In the case of `ClC1c2ccccc2CCc2ccccc21` it was 103% (inactive); in that of `COc1ccc(-c2cc3ccc(N(C)C)cc3nc2N)c(F)c1`, 54% (inactive).
As to `CCOC(=O)C(C)(CSSCC(C)(NC(=O)c1ccc2ccccc2c1)C(=O)OCC)NC(=O)c1ccc2ccccc2c1` (stereo not drawn), the growth was 104% (inactive).
For `COc1ccc(-c2cc(-c3nnc(SC/C(=N\O)c4ccccc4)n3-c3ccccc3)c3ccccc3n2)cc1` the value was 105% (inactive); for `CC(=O)Nc1ccc([I+]c2ccc([N+](=O)[O-])cc2)cc1`, 88.3% (inactive).
Consider `O=[N+]([O-])c1ccc(NS(=O)(=O)c2ccccc2)c2ccccc12`, for which the growth is 44.5% (inactive).
For `COc1ccc(-c2c(C#N)cnc(N)c2-c2nc3cc(C)c(C)cc3[nH]2)cc1` the value was 80.7% (inactive); for `S=c1n(CNc2ccc(Cl)nn2)nc(-c2cc(Cl)cc(Cl)c2Cl)n1/N=C/c1ccc(Cl)cc1`, 103% (inactive); for `Cc1ccc2c(c1)Nc1ccc(C)cc1C2(C)C`, 103% (inactive).
Consider `Clc1ccc2c(NCCNc3nc(Cl)nc4ccccc34)ccnc2c1`, for which the growth is -76.6% (active).
For `CN1CCN(Cn2nc(-c3cc(Cl)cc(Cl)c3Cl)n(/N=C/c3ccc(Cl)cc3)c2=S)CC1` the value was 96.4% (inactive); for `C=C1C(=O)O[C@H]2[C@H]1CC/C(COC(=O)c1ccc(Cl)nc1)=C\CC[C@@]1(C)O[C@@H]21`, 12.9% (inactive).
In the case of `COc1ccc(/C=N/C2=NNC(C)(c3ccccc3O)N2C(Cc2c[nH]c3ccccc23)C(=O)O)cc1` (stereo not drawn) it was 34.4% (inactive); in that of `COc1ccc(/C=C/C(=O)/C=C(/C=C/c2ccc(OC)c(OC)c2OC)OB(F)F)c(OC)c1OC`, 20.6% (inactive); in that of `Cc1cc(N2CCOCC2)nc(N(CCNc2ccnc3cc(Cl)ccc23)Cc2ccco2)n1`, 47.5% (inactive).
For `NN=C(c1ccc(Cl)cc1)c1ccc(Cl)cc1` the value was 105% (inactive).
For `Cc1cc2c(cc1C)N(C(=O)CCl)CCN2C(=O)CCl`, the growth is -38.4% (active).
In the case of `COc1cccc(/C=N/C(=S)NC2(C)C3CCC(C3)C2(C)C)c1O` (stereo not drawn) it was 100% (inactive); in that of `CC(=O)c1cc2c(N)c(C(=O)Nc3cccc(Cl)c3)sc2nc1C`, 92.6% (inactive).
In the case of `CCOC(=O)c1cnc2c(OC)ccc(OC)c2c1Cl` it was 110% (inactive).
In the case of `CCOc1cccc(Nc2nc(N)nc3[nH]c4ccc(O)cc4c23)c1` it was 54.1% (inactive).
As for `CC(C)CCC[C@@H](C)[C@H]1CC[C@H]2[C@@H]3CC=C4N(c5ccccc5)C(=O)CC[C@]4(C)[C@H]3CC[C@]12C`, the growth was 86.2% (inactive).
For `C=C(C)[C@@H]1C/C=C(\COC(=O)[C@H](OC(C)=O)C(NC(=O)c2ccccc2)c2ccccc2)CC[C@H]2O[C@]2(C)CC/C=C(\C)CC1` (stereo partly drawn) the value was 82.1% [5 µM] (inactive).
In the case of `C/C(=N/NC(=O)Cn1c2ccccc2c2ccncc21)c1cccs1` it was 104% (inactive); in that of `CC(=S)Nc1ccccc1`, 92.9% (inactive); in that of `Nc1ccc(S(=O)(=O)Nc2cc(I)cc(I)c2)cc1`, 115% (inactive).
For `Cc1cn([C@]2(CF)O[C@H](CO)C2C)c(=O)[nH]c1=O` (stereo partly drawn) the value was 125% (inactive).
As for `COc1cc(NC(C)CCCN2C(=O)c3ccccc3C2=O)c2nccc(C)c2c1OC` (stereo not drawn), the growth was 126% (inactive).
In the case of `O=C(O)c1ccccc1C(=O)c1ccc(I)cc1` it was 104% (inactive); in that of `CC(C(=O)O)N1C(N)=NNC1c1ccccc1O` (stereo not drawn), 93.4% (inactive); in that of `COc1ccc(C2=NN(C(=O)COc3ccc(Cl)cc3)C(O)(c3cc(F)c(Cl)cc3Cl)C2)cc1OC` (stereo not drawn), 19.8% (inactive).
For `CCCCNC(=O)Oc1ccc(/C(=C(/CC)Cc2ccccc2)c2ccc(OCCCN(C)C)cc2)cc1`, the growth was 82.8% (inactive).
For the molecule `COc1ccc(C(=O)Cn2cnc3c(Nc4cc(C(=O)Nc5ccc(N6CCN(CCO)CC6)cc5)ccc4C)ncnc32)cc1`, the growth is 104% (inactive).
For `COc1cc(NC(=O)c2cc(OC)c3ccn(C)c3c2)cc2c1C[C@]1(C)CC[C@@H](O)C(C)(C)[C@H]1O2` the value was 86.6% (inactive).
